The record followed here is the supplement of paper PMC12819154, “High-throughput peptide-centric local stability assay extends protein–ligand identification to membrane proteins, tissues and bacteria” (Nature Structural & Molecular Biology, 2025).

UniProt Q8BZ09, sequence (Q8BZ09 whole entry): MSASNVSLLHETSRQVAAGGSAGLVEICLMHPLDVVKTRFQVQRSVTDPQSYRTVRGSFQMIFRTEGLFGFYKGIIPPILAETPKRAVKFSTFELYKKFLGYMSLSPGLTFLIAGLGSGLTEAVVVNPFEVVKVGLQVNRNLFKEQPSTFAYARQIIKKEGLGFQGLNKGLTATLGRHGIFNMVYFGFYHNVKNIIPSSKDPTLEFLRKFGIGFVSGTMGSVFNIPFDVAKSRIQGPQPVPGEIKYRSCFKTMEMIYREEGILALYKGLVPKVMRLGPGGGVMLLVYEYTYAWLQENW
UniProt Q9DBM2, sequence (Q9DBM2 whole entry): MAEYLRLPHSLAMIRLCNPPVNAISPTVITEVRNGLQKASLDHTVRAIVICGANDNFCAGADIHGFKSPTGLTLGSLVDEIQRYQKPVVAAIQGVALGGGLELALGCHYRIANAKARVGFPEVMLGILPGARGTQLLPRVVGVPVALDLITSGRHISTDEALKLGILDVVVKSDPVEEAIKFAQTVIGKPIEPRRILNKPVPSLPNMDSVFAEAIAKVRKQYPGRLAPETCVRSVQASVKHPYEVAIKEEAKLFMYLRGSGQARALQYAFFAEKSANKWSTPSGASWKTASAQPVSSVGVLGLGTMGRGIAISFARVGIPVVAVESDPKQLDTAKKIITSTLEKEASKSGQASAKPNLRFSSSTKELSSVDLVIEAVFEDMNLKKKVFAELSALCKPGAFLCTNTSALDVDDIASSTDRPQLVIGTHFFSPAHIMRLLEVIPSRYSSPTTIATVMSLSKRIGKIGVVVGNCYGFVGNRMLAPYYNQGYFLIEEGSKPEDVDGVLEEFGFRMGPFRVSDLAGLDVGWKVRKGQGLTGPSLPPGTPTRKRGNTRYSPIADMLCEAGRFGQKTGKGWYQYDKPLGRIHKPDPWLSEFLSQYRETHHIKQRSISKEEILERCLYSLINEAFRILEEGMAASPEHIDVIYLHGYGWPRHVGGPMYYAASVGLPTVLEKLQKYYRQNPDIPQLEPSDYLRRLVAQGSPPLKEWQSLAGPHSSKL
UniProt P55264, sequence (P55264 whole entry): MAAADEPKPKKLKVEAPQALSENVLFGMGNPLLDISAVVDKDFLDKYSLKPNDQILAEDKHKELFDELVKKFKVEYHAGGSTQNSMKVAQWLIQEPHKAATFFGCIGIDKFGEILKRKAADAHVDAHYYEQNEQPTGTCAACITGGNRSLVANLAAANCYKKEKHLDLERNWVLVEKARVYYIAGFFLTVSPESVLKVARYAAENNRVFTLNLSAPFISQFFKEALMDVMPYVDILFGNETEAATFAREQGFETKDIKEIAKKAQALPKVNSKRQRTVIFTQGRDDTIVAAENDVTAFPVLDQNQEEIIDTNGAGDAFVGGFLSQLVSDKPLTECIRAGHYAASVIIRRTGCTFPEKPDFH
UniProt Q8CAQ8, sequence (Q8CAQ8 whole entry): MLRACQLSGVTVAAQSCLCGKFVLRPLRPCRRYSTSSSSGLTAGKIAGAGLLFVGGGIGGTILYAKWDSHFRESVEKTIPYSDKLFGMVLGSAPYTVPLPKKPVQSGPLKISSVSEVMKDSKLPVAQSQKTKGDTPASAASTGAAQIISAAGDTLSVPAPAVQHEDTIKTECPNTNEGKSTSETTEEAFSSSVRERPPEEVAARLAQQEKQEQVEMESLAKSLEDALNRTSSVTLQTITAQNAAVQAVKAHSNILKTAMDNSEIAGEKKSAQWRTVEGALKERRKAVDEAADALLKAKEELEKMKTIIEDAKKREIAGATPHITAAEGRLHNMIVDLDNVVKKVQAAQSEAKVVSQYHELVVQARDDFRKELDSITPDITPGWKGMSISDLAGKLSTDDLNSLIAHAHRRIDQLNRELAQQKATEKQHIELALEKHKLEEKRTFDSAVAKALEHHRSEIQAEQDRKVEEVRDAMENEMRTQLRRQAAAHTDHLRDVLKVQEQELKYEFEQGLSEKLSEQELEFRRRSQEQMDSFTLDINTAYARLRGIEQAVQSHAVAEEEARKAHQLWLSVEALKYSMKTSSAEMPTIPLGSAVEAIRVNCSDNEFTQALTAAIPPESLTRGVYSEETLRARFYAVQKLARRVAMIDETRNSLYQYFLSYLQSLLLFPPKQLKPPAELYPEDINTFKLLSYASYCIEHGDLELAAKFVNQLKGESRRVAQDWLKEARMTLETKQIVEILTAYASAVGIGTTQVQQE
UniProt Q8CIM7, sequence (Q8CIM7 whole entry): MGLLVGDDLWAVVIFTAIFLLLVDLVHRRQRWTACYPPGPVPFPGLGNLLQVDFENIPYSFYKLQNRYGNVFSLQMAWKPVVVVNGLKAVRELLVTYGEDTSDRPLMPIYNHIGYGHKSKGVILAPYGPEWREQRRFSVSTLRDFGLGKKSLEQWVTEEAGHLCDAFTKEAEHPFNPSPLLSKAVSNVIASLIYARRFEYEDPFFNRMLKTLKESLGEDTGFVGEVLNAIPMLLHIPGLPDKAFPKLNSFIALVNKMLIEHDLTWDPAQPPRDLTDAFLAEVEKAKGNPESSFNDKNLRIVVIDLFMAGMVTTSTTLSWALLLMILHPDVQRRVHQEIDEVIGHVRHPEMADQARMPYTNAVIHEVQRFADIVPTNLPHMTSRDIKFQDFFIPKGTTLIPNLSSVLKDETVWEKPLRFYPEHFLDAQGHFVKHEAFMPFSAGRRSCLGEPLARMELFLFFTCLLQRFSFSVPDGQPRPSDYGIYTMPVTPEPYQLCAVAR
UniProt P70268, sequence (P70268 whole entry): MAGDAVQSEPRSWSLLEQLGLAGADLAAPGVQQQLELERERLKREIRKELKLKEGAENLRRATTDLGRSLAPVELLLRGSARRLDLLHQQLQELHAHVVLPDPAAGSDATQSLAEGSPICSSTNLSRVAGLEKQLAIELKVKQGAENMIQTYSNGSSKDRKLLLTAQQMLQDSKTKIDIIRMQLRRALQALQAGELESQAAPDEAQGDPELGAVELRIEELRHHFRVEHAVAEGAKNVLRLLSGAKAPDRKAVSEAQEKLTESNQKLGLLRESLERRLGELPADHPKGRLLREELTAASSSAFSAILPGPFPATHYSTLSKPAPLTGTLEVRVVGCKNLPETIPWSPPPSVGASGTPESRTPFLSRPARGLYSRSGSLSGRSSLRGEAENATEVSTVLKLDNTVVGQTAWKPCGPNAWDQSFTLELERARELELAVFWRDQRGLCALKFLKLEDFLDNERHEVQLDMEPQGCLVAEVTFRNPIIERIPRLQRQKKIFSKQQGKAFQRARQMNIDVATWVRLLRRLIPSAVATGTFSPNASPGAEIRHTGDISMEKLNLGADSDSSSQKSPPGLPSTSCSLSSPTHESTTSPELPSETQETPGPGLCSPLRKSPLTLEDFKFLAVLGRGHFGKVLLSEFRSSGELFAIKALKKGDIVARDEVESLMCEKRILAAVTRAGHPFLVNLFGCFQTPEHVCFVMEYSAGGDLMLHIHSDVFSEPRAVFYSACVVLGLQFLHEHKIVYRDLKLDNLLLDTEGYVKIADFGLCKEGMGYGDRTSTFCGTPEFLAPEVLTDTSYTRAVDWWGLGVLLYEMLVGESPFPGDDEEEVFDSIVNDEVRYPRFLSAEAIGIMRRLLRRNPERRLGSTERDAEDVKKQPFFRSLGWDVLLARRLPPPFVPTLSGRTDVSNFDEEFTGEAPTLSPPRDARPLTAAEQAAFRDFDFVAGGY
UniProt P24788, sequence (P24788 whole entry): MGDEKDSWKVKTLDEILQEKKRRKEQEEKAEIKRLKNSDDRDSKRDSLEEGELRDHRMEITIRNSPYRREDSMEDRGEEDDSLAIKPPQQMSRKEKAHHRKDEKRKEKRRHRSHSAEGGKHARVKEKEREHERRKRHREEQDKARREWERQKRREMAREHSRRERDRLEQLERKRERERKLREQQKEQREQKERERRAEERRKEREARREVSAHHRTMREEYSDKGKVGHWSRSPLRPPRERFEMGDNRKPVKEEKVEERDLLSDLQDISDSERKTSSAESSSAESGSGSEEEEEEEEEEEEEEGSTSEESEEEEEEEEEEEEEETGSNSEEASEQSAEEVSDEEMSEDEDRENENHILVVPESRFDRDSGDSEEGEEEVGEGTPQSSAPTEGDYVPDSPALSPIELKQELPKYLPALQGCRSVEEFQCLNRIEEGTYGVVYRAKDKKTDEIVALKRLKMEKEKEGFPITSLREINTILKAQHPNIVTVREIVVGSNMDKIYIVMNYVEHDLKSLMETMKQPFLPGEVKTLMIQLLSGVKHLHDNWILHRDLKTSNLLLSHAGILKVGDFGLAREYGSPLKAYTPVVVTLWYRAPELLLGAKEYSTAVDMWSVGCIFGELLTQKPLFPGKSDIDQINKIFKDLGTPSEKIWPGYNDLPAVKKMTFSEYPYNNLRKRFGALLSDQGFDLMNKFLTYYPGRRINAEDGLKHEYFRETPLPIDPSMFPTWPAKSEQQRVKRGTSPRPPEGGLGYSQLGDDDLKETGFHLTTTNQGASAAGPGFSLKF
UniProt P41241, sequence (P41241 whole entry): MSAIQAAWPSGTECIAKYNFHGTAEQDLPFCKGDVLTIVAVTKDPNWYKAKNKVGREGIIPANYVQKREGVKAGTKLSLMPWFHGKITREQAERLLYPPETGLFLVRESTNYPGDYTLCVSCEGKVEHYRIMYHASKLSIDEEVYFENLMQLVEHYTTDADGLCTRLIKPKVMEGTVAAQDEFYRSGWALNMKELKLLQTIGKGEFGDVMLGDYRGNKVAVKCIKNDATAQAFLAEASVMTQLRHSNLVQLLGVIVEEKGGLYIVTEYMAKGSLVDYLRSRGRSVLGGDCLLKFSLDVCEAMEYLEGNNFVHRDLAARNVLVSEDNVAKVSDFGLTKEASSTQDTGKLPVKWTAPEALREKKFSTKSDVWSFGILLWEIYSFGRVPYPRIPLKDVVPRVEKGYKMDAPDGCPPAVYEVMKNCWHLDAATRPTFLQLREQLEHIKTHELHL
UniProt P12710, sequence (P12710 whole entry): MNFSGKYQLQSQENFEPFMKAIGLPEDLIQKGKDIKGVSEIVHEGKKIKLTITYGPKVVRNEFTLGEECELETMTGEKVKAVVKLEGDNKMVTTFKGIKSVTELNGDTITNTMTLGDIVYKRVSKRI

Compound in the test: CN[C@@H]1C[C@H]2O[C@@](C)([C@@H]1OC)n1c3ccccc3c3c4c(c5c6ccccc6n2c5c31)C(=O)NC4 [staurosporine]
In words: log2 fold change of tryptic peptide abundance, ligand vs vehicle (limited proteolysis) (log2 ratio); higher = more trypsin-susceptible (destabilized). To be noted: ligand concentration: 20 uM; sample: mouse liver crude lysate; replicate design: treated separately.
Consider “UniProt Q9DBM2 (peptide sequence: VGIPVVAVESDPKQLDTAKK, peptide start residue: 317)”, for which the log2 fold change was determined as 0.344.

Turning to “UniProt Q9WU79 (peptide sequence: ASGGASDGGFSAIK, peptide start residue: 220)”, the log2 fold change came out at 0.201.

“UniProt Q9ERK4 (peptide sequence: LLQAFLER, peptide start residue: 707)”: the log2 fold change worked out at 0.291.

As to “UniProt P41241 (peptide sequence: GSLVDYLR, peptide start residue: 272)”, the log2 fold change was -1.06.

For “UniProt Q7TMR0 (peptide sequence: AHNAFDPSSVLLSR, peptide start residue: 459)”, the log2 fold change amounted to 0.784.

For the target “UniProt Q9ET43 (peptide sequence: SRLSAIEIDIPVVSHST, peptide start residue: 228)”, the log2 fold change is -0.532.

“UniProt P41216 (peptide sequence: WLLDFASK, peptide start residue: 389)”: the log2 fold change is 0.328.

In the case of “UniProt Q9EQ20 (peptide sequence: YQQLIKENLKEIAR, peptide start residue: 108)”, the log2 fold change is -0.315.

For “UniProt Q61335 (peptide sequence: QAESASEAAK, peptide start residue: 139)”, the log2 fold change worked out at 0.352.

For the target “UniProt Q8CAQ8 (peptide sequence: ATEKQHIELALEK, peptide start residue: 423)”, the log2 fold change was -1.29.

Take “UniProt P70268 (peptide sequence: EGMGYGDR, peptide start residue: 805)”: the log2 fold change is -3.03.

For the target “UniProt Q9DCQ2 (peptide sequence: VTMATHPDGFRLEGPLAAAHSSGPR, peptide start residue: 152)”, the log2 fold change was -0.804.

“UniProt Q9CZW4 (peptide sequence: ALDFGNGLQMLGQKPK, peptide start residue: 144)”: the log2 fold change turned out to be 0.538.

“UniProt Q8CIM7 (peptide sequence: GNPESSFNDKNLR, peptide start residue: 287)”: the log2 fold change was -0.562.

Regarding “UniProt Q63932 (peptide sequence: ISELGAGNGGVVTK, peptide start residue: 75)”, the log2 fold change is -0.512.

With “UniProt Q5SW19 (peptide sequence: YLELLER, peptide start residue: 517)”, the log2 fold change was -0.493.

With “UniProt P56593 (peptide sequence: FSNFAPLGIPR, peptide start residue: 360)”, the log2 fold change is -0.352.

As for “UniProt Q6P4S6 (peptide sequence: LIAECQQLKEER, peptide start residue: 329)”, the log2 fold change was -1.43.

For the target “UniProt Q9DCN1 (peptide sequence: AIAHQLIK, peptide start residue: 446)”, the log2 fold change is -0.997.

Turning to “UniProt E9Q414 (peptide sequence: LPQQIHHYLNASDWER, peptide start residue: 2117)”, the log2 fold change was 0.422.

In the case of “UniProt Q8C878 (peptide sequence: LPEHCIEYVR, peptide start residue: 245)”, the log2 fold change worked out at 0.505.

In the case of “UniProt O88351 (peptide sequence: DLKPENIVLQQGEKR, peptide start residue: 145)”, the log2 fold change is -0.744.

Regarding “UniProt P24788 (peptide sequence: YLPALQGCR, peptide start residue: 414)”, the log2 fold change was -0.33.

Take “UniProt Q8BZ09 (peptide sequence: IQGPQPVPGEIK, peptide start residue: 234)”: the log2 fold change was found to be 0.534.

As to “UniProt P19253 (peptide sequence: LAHEVGWK, peptide start residue: 141)”, the log2 fold change came to 0.254.

“UniProt Q99PV0 (peptide sequence: VESHFDLELR, peptide start residue: 677)”: the log2 fold change is 0.478.

Consider “UniProt Q6XUX1 (peptide sequence: SLQDVLLHR, peptide start residue: 640)”, for which the log2 fold change was -1.84.

As for “UniProt Q91WL5 (peptide sequence: GLLMLDGQTWFQHR, peptide start residue: 128)”, the log2 fold change worked out at 0.409.

With “UniProt P52332 (peptide sequence: NVLVESEHQVK, peptide start residue: 1007)”, the log2 fold change was -2.98.

Regarding “UniProt O70579 (peptide sequence: NVLSLLHQR, peptide start residue: 249)”, the log2 fold change is 0.904.

With “UniProt O70318 (peptide sequence: RVTPLPFQPQASSHETLNVVEEK, peptide start residue: 654)”, the log2 fold change was -0.88.

For the target “UniProt P55264 (peptide sequence: ELFDELVK, peptide start residue: 63)”, the log2 fold change is -2.24.

Regarding “UniProt P53395 (peptide sequence: DRTEPVTGFQK, peptide start residue: 251)”, the log2 fold change came out at 0.423.

“UniProt P12710 (peptide sequence: DIKGVSEIVHEGK, peptide start residue: 34)”: the log2 fold change worked out at 0.719.

“UniProt Q8BH59 (peptide sequence: LQVAGEITTGPR, peptide start residue: 457)”: the log2 fold change was found to be 0.568.
